# Test results: PubChem BioAssay (Tox21)
# Values joined by “and” are separate entries in the source; they are usually repeats but may differ in a detail not shown here. Equal values may be shown once. A structure can be active in one record and inactive in another. Active and inactive are the calls of the source. A call without a number means that no potency is given here. Unless noted, calls come from the whole dose curve.
# Target: Estrogen receptor (Homo sapiens) (UniProt P03372)
# Experiment: qHTS assay to identify small molecule agonists of the estrogen receptor alpha (ER-alpha) signaling pathway (AID 743075);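 note: HEK293 GripTite cells with ER-alpha and UAS-driven beta-lactamase reporter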
# Details: HEK293 ER-alpha-UAS-bla, beta-lactamase FRET ratio, 18 h; series mostly up to 70.1 µM
# Potency is the fitted concentration of half-maximal effect.
# Sequence of Estrogen receptor (Homo sapiens) (P03372 whole entry, looked up): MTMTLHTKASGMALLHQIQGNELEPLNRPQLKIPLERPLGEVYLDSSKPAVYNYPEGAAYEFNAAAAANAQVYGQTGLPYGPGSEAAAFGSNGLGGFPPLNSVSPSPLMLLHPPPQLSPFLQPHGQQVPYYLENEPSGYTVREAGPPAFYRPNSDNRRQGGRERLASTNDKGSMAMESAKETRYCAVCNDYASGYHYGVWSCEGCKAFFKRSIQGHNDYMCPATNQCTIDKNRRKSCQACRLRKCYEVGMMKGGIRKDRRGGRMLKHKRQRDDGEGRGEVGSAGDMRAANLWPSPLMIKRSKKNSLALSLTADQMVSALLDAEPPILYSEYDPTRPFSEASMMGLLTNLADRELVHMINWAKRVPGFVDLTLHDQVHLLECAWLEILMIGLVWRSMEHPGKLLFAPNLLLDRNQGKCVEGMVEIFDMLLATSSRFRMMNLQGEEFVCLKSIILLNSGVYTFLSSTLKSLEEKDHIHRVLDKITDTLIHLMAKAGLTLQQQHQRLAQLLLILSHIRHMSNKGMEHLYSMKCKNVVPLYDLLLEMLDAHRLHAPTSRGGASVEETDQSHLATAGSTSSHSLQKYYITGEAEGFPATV
row,SMILES,Potency
1,CC1=C(/C=C/C(C)=C/C=C/C(C)=C/CO)C(C)(C)CCC1,8.49 µM [inconclusive] (active) and inactive
2,CCOC(=O)/C=C\C(=O)OCC,inactive
3,CCCCCC/C=C/CCCCCCCC(=O)O,inactive
4,CCCCC/C=C\C/C=C\CCCCCCCC(=O)OC,inactive
5,CCCCCCOC(C)=O,inactive
6,S=c1nc[nH]c2nc[nH]c12,inactive
7,CC(C)(C)C1CCC(O)CC1 (stereo unspecified),inactive
8,NCc1cccc(CN)c1,inactive
9,OCC1CCCO1 (stereo unspecified),inactive
10,C=C(C)C(=O)OCCC[Si](OC)(OC)OC,inactive
11,O=[N+]([O-])c1cc(N(CCO)CCO)ccc1NCCO,inactive
12,CC1=CC[C@H]2C[C@@H]1C2(C)C,inactive
13,CCCCC(CC)C(=O)OCCOCCOCCOC(=O)C(CC)CCCC (stereo unspecified),inactive
14,O=C(c1cc(O)c(O)c(O)c1)c1ccc(O)c(O)c1O,inactive
15,Oc1ccc(OCc2ccccc2)cc1,11.4 µM [activator] (active) and 53.8 µM [inconclusive] (active)
16,CC(C)(C)C(=O)C1C(=O)c2ccccc2C1=O,inactive
17,O=C1O[C@H](CO)[C@@H](O)[C@H](O)[C@H]1O,inactive
18,Oc1c(Cl)cc(Cl)c(Cl)c1Cl,inactive
19,CCC(=O)O,inactive

# Target: Estrogen receptor (Homo sapiens) (UniProt P03372)
# Experiment: qHTS assay to identify small molecule agonists of the estrogen receptor alpha (ER-alpha) signaling pathway using the BG1 cell line (AID 743079; active = well fitted activation curve with a large enough effect in the repeat runs; inconclusive = weak or mixed curves, or effect the other way; inactive = no such curve, though single readings can be large or run the other way; note: nearly all actives have a fitted effect of over 20% in size)
# Details: BG1Luc4E2 cells, ERE-luciferase agonist, 22 h; series mostly up to 70.3 µM
row,SMILES,Potency
1,CC1=C(/C=C/C(C)=C/C=C/C(C)=C/CO)C(C)(C)CCC1,944 nM (active) and inactive
2,CCOC(=O)/C=C\C(=O)OCC,inactive
3,CCCCCC/C=C/CCCCCCCC(=O)O,30.7 µM (active) and inactive
4,CCCCC/C=C\C/C=C\CCCCCCCC(=O)OC,inactive
5,CCCCCCOC(C)=O,inactive
6,S=c1nc[nH]c2nc[nH]c12,inactive
7,CC(C)(C)C1CCC(O)CC1 (stereo unspecified),inactive
8,NCc1cccc(CN)c1,inactive
9,OCC1CCCO1 (stereo unspecified),inactive
10,C=C(C)C(=O)OCCC[Si](OC)(OC)OC,inactive
11,O=[N+]([O-])c1cc(N(CCO)CCO)ccc1NCCO,inactive
12,CC1=CC[C@H]2C[C@@H]1C2(C)C,inactive
13,CCCCC(CC)C(=O)OCCOCCOCCOC(=O)C(CC)CCCC (stereo unspecified),inactive
14,O=C(c1cc(O)c(O)c(O)c1)c1ccc(O)c(O)c1O,inactive
15,Oc1ccc(OCc2ccccc2)cc1,8.04 µM (active) and 9.48 µM (active)
16,O=C1O[C@H](CO)[C@@H](O)[C@H](O)[C@H]1O,inactive
17,CCC(=O)O,inactive
